The record followed here is PubChem BioAssay (NCI).

This is part of a sample that, as a whole, favours compounds with a hit. Of some 83,000 tested, about 20% had one in any assay.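 Activity criterion: percent growth below 10, measured after cells in 96-well plates were exposed to a single compound concentration for 48 hours.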 A number with no mark means an inactive call. Active and inactive are the calls of the source.

Test systems include NCI-H23 lung; NCI-H226 lung; NCI-H322M lung; HOP-62 NSCLC; HOP-92 NSCLC; NCI-H522 lung; A549/ATCC NSCLC; 786-0 renal; COLO 205 colon; DU-145 prostate; K-562 leukemia; MALME-3M melanoma; MDA-MB-231 breast; RXF 393 renal; SF-268 CNS; SF-295 CNS; SF-539 CNS; UACC-257 melanoma; M14 melanoma; NCI-H460 lung.
Experiment in all cases: NCI-60 one-dose screen, 48 h (100 = growth as untreated, 0 = no growth, -100 = all killed)
Details in all cases: 10 µM unless noted

Turning to `O=[N+]([O-])c1ccc([I+]c2ccccc2)cc1`, the growth in the experiment on NCI-H23 lung was -55.1% (active); in the experiment with NCI-H226 lung, -30.2% (active); with NCI-H322M lung it was 67.4%; with HOP-62 NSCLC, -67.6% (active); with HOP-92 NSCLC, 60.5%; in the experiment with NCI-H522 lung, -87.8% (active). The growth in the experiment with A549/ATCC NSCLC is -71.6% (active); with 786-0 renal it was -15.4% (active); in the experiment with COLO 205 colon it was -84.3% (active); in the experiment on DU-145 prostate, -10.5% (active); in the experiment with K-562 leukemia, 9.29% (active); with MALME-3M melanoma, -0.265% (active). Also, the growth in the experiment with MDA-MB-231 breast is 35.4%; in the experiment with RXF 393 renal, 57.8%; with SF-268 CNS, -69.7% (active); with SF-295 CNS, 77.9%; in the experiment on SF-539 CNS, 1.87% (active); in the experiment with UACC-257 melanoma, 29.7%. In the experiment with M14 melanoma, the growth was -36.6% (active).

For `Cc1ccc(Nc2ccc(O)c3c2C(=O)c2c(O)ccc(Nc4ccc(C)cc4)c2C3=O)cc1`, the growth in the experiment on NCI-H23 lung is 101%; with NCI-H226 lung, 95.6%; in the experiment with NCI-H322M lung, 128%; with HOP-62 NSCLC, 101%; with NCI-H460 lung, 105%; with NCI-H522 lung, 94.8%. The growth was 99.1% in the experiment with A549/ATCC NSCLC; 102% in the experiment on 786-0 renal; 108% in the experiment with COLO 205 colon; 124% with DU-145 prostate; 115% in the experiment with K-562 leukemia; 102% in the experiment on MALME-3M melanoma. For the same molecule, the growth in the experiment with MDA-MB-231 breast is 110%; in the experiment with SF-268 CNS it was 114%; in the experiment on SF-295 CNS, 104%; in the experiment on SF-539 CNS, 96.3%; in the experiment on UACC-257 melanoma, 95%; in the experiment with M14 melanoma it was 102%.

`O=C(Cc1ccccc1)C(F)(F)F`: the growth in the experiment with NCI-H23 lung was 103%; with NCI-H226 lung, 105%; with NCI-H322M lung it was 94.2%; with HOP-62 NSCLC, 102%; in the experiment on HOP-92 NSCLC it was 104%; in the experiment on NCI-H522 lung, 107%. The growth in the experiment with A549/ATCC NSCLC is 105%; with 786-0 renal, 94%; with COLO 205 colon, 104%; in the experiment with DU-145 prostate it was 103%; in the experiment on K-562 leukemia, 94.5%; in the experiment with MALME-3M melanoma it was 99.4%. Moreover, the growth with MDA-MB-231 breast is 96.5%; in the experiment with RXF 393 renal it was 104%; with SF-268 CNS, 98.9%; in the experiment with SF-295 CNS, 101%; with SF-539 CNS it was 97%; with UACC-257 melanoma, 18.1%. Besides, the growth with M14 melanoma was 99.6%.

As to `Cc1cc(C)c([I+]c2c(C)cc(C)cc2C)c(C)c1`, the growth in the experiment with NCI-H23 lung is -29.1% (active); in the experiment with NCI-H226 lung, -1.55% (active); with NCI-H322M lung, 46.5%; in the experiment with HOP-62 NSCLC it was -78.3% (active); in the experiment on NCI-H460 lung, 1.11% (active); in the experiment with NCI-H522 lung, -66.8% (active). Besides, the growth in the experiment on A549/ATCC NSCLC was 6.93% (active); with 786-0 renal, -89.6% (active); in the experiment on COLO 205 colon, -94.4% (active); with DU-145 prostate, 14.8%; in the experiment with MALME-3M melanoma, -51.6% (active); in the experiment with MDA-MB-231 breast, -55.1% (active). For the same molecule, the growth is -36.7% (active) with RXF 393 renal; -66.9% (active) in the experiment with SF-268 CNS; -33.7% (active) in the experiment with SF-295 CNS; -74.7% (active) with SF-539 CNS; -49.6% (active) in the experiment on UACC-257 melanoma; -77.6% (active) in the experiment on M14 melanoma.

For `CCN(CC)CC(O)CNc1ccc(NCC2CO2)c2c1C(=O)c1ccccc1C2=O` (configuration not stated), the growth was -43% (active) in the experiment with NCI-H23 lung; 0.0591% (active) with NCI-H226 lung; -16.7% (active) in the experiment on NCI-H322M lung; -34.9% (active) in the experiment with HOP-62 NSCLC; -43.9% (active) with NCI-H460 lung; -74.1% (active) in the experiment with NCI-H522 lung. Also, the growth with A549/ATCC NSCLC was 7.32% (active); in the experiment with 786-0 renal, -21.7% (active); with COLO 205 colon it was -40.8% (active); with DU-145 prostate it was -19.1% (active); in the experiment on K-562 leukemia, -25.6% (active); in the experiment on MALME-3M melanoma it was -44.4% (active). Besides, the growth with MDA-MB-231 breast is -2.98% (active); with RXF 393 renal, 4.29% (active); with SF-268 CNS, -7.61% (active); with SF-295 CNS it was 20.4%; in the experiment on SF-539 CNS it was -39.4% (active); in the experiment on UACC-257 melanoma, -2.17% (active). Besides, the growth in the experiment on M14 melanoma was -63.1% (active).

Turning to `Oc1ccc2ccccc2c1N=Nc1nccs1`, the growth in the experiment with NCI-H23 lung was 40%; in the experiment on NCI-H226 lung, -0.189% (active); in the experiment with NCI-H322M lung, 15.7%; in the experiment on HOP-62 NSCLC it was 20.2%; with HOP-92 NSCLC, 46.9%; in the experiment with NCI-H522 lung, 178%. The growth in the experiment with A549/ATCC NSCLC was 43.6%; in the experiment on 786-0 renal, -40.2% (active); in the experiment with COLO 205 colon, 21.4%; in the experiment with DU-145 prostate, 20.5%; in the experiment on K-562 leukemia it was 10.4%; in the experiment on MALME-3M melanoma, 29.2%. In addition, the growth with MDA-MB-231 breast was 28.8%; in the experiment on RXF 393 renal it was 47.3%; in the experiment on SF-268 CNS, 1.32% (active); with SF-295 CNS it was 31.4%; in the experiment on SF-539 CNS it was 15.2%; in the experiment with UACC-257 melanoma, 66%. The growth in the experiment with M14 melanoma is 26.3%.

Take `CCOC(=O)c1[nH]c(C#N)c(C(=O)OCC)c1C`: the growth is 101% in the experiment on NCI-H23 lung; 95.9% with NCI-H226 lung; 93.6% in the experiment on NCI-H322M lung; 101% in the experiment with HOP-62 NSCLC; 114% with NCI-H460 lung; 97.9% in the experiment with NCI-H522 lung. The growth is 98% in the experiment on A549/ATCC NSCLC; 86.9% with 786-0 renal; 131% with COLO 205 colon; 106% with DU-145 prostate; 109% with MALME-3M melanoma; 102% with MDA-MB-231 breast. Further, the growth was 90.5% with RXF 393 renal; 111% with SF-268 CNS; 89.3% in the experiment with SF-295 CNS; 104% in the experiment with SF-539 CNS; 104% with UACC-257 melanoma; 109% with M14 melanoma.

In the case of `O=C1c2ccccc2C(=O)c2c(O)c(Cl)cc(O)c21`, the growth was 96.6% in the experiment with NCI-H23 lung; 104% in the experiment on NCI-H226 lung; 111% with NCI-H322M lung; 96.2% in the experiment with HOP-62 NSCLC; 87.7% with HOP-92 NSCLC; 85.4% in the experiment with NCI-H522 lung. The growth with A549/ATCC NSCLC is 108%; with 786-0 renal, 99.2%; in the experiment on COLO 205 colon, 101%; with DU-145 prostate, 69.7%; with K-562 leukemia it was 57%; in the experiment with MALME-3M melanoma, 71.5%. Moreover, the growth is 95.6% in the experiment on MDA-MB-231 breast; 103% in the experiment on RXF 393 renal; 94.4% with SF-268 CNS; 113% with SF-295 CNS; 99.1% with SF-539 CNS; 58.4% with UACC-257 melanoma.

Turning to `CCOC(=O)c1c(C)[nH]c2ccc(O)cc12`, the growth in the experiment on NCI-H23 lung is 103%; in the experiment on NCI-H226 lung it was 94.3%; in the experiment with NCI-H322M lung, 99.7%; in the experiment with HOP-62 NSCLC, 107%; in the experiment on HOP-92 NSCLC it was 103%; in the experiment on NCI-H522 lung, 52.7%. Besides, the growth is 95.7% in the experiment with A549/ATCC NSCLC; 100% in the experiment on 786-0 renal; 113% in the experiment on COLO 205 colon; 106% in the experiment with DU-145 prostate; 101% in the experiment on K-562 leukemia; 103% in the experiment on MALME-3M melanoma. Besides, the growth in the experiment with MDA-MB-231 breast is 96.7%; in the experiment on RXF 393 renal, 109%; in the experiment with SF-268 CNS, 97.7%; in the experiment on SF-295 CNS, 111%; in the experiment on SF-539 CNS it was 98.1%; with UACC-257 melanoma it was 92.9%. The growth with M14 melanoma was 101%.
